Only some compounds are listed: those with a hit (about 7.4% of all), similar ones and a draw of the others.
FLuc modulator – counter-screen for miR-21 project: firefly luciferase inhibitors or activators; actives 6.9% (n = 360,000); P08659; Potency, µM (doses to about 57.5 µM), inactives show at the top dose activity change, negative = inhibition, usual class: inhibitors; purified FLuc, Km substrates, luminescence inhibition;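 also: plate controls were vehicle for no effect and reference inhibitor for full effect; nearly all actives have a fitted effect of over 55% in size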
Target sequence (P08659 whole entry, looked up): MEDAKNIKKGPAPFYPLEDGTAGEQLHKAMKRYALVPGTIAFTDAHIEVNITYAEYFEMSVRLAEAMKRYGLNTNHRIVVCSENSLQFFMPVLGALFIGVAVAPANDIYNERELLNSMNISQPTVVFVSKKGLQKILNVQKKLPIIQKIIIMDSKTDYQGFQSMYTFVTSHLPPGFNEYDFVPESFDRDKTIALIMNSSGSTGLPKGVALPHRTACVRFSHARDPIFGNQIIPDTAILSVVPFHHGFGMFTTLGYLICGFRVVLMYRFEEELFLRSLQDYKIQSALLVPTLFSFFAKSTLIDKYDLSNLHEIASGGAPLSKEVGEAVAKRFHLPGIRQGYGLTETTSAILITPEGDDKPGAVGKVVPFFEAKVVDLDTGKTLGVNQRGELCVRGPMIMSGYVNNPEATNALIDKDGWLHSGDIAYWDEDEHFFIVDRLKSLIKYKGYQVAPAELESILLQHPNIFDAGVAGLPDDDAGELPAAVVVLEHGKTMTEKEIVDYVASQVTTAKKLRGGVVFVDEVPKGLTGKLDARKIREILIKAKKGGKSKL
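Purified P. pyralis luciferase (10nM final) with 10uM D-luciferin and 10uM ATP (Km levels) in 50mM Tris acetate pH 7.5, 10mM Mg acetate, 0.01% Tween-20, 0.05% BSA; qHTS 6-point titration, ~60 µM downward; luminescence read.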
Rab9 promoter act – activates the Rab9 promoter | Huh7 Rab9 promoter-luciferase reporter, luminescence, 24 h | Potency, µM (doses to about 9.22 µM), for inactives: at the highest dose activation, negative = inhibition, usual class: activators | actives 2.8% (n = 320,000) | AID 485297; also: % of control where 0% means no effect; nearly all actives have a fitted effect of over 60% in size
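Luciferase signal after 10 min detection reagent at ambient indicates Rab9 promoter upregulation; stably transfected Huh7 cells were treated 24 h with compound in DMSO at 37 °C, 5% CO2.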
ELG1 genotoxic – inducers of genotoxicity in HEK293T ELG1-luciferase cells | HEK293T ELG1-luciferase reporter, luminescence, 16 h | Potency, µM (doses to about 46 µM), inactives show at the top dose activity change, positive = activation, most hits filed as activators | actives 1.3% (n = 330,000) | AID 504466; also: % of control where 0% means no effect; nearly all actives have a fitted effect of over 60% in size
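HEK293T cells expressing luciferase-tagged ELG1 were exposed to compound or DMSO vehicle for 16 hr at 37 °C and 5% CO2. Luciferase activity was then measured with ONE-Glo after 30 min at room temperature.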
NPC1 promoter act – activates the NPC1 promoter; AID 485313; Huh7 NPC1 promoter luciferase reporter, 24 h; Potency, µM (highest dose often 9.22 µM), without a hit: top-dose activation, usual class: activators; actives 2.4% (n = 320,000); also: % of control where 0% means no effect; nearly all actives have a fitted effect of over 60% in size
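Luminescence read-out of NPC1 promoter-driven luciferase in stably transfected Huh7 cells; compounds delivered in DMSO and left 24 h at 37C, 5% CO2, qHTS titration format.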
SMN2 splice up – enhancers of SMN2 splice variant expression | HEK293 SMN2-luciferase splicing reporter, luminescence, 30-36 h | AID 1458 | actives 2.8% (n = 210,000) | Potency, µM (top dose mostly 46.1 µM), inactives show at the top dose activity change, positive = activation, hits mostly activators; also: % of control where 0% means no effect; nearly all actives have a fitted effect of over 55% in size
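HEK293 cells carry an SMN2 […]–luciferase reporter in which exon 7 inclusion puts luciferase in frame. Cells were plated 10-12 h before compound addition, then incubated 30-36 h at 37C. ONE-Glo luminescence was read; sodium butyrate at 4.5 mM final served as control.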
An asterisk follows results filed as active; ? = inconclusive; / = no result shown; [ ] = dose if it differs, or a comment. Calls follow the shape of the dose curve; as a rule, active = well fitted curve in the direction sought with a large enough effect; inconclusive = small, poorly fitted or top-dose-only effect, or another doubt; inactive = no such curve, though single readings can be large; an effect the other way counts as inactive or inconclusive. Potency is read from the fitted curve at half-maximal effect.

SMILES	FLuc modulator	Rab9 promoter act	ELG1 genotoxic	NPC1 promoter act	SMN2 splice up
CCN(CC)C(=O)C1CCCc2c1[nH]c1ccc(Cl)cc21 (stereo not drawn)	1%	16%	-5%	-5%	3.5µM*
COc1ccccc1NC(=O)Nc1cc(NC(=O)Nc2ccccc2OC)c(C)nc1C	-1%	-7%	?	-6%	31%
Cc1cc(C(=O)c2cnc(/N=C/N(C)C)s2)cc(C)c1O	-9%	1%	?	-4%	11%
COc1ccc(S(=O)(=O)N(Cc2nc(-c3ccc(C)cc3)no2)C2CCCCC2)cc1	-3%	/	/	/	-11%
Cc1ccc(OCCSc2nc(N)cc(N)n2)cc1	24µM*	1.8µM*	?	3.2µM*	/
O=C(Nc1nccs1)c1cccnc1Cl	-2%	-4%	2%	1%	/
NC(=O)C1CCN(c2nc(-c3ccc4c(c3)OCCO4)cs2)CC1	4.8µM*	2.8µM*	2%	1.4µM*	/
Cc1cc2n(n1)C(c1ccc3c(c1)OCO3)Nc1c(C)cccc1-2 (stereo not drawn)	-7%	-2%	-4%	-1%	4µM*
Fc1ccc(-c2nc(Nc3ccc(F)c(Cl)c3)nc3c2COc2ccccc2-3)cc1	-15%	/	/	/	/
Fc1ccccc1NC(=S)Nc1ccc(Br)cc1	?	2%	0%	-4%	/
c1ccc(Nc2nc(-c3ccncc3)cs2)cc1	?	4%	15%	0%	?
CCCOc1cccc(C(=O)N/N=C/c2ccoc2)c1	13µM*	23%	?	6%	/
CCOc1cc(C2NN=C(c3ccc(C)cc3)S2)ccc1O (stereo not drawn)	5.4µM*	3.5µM*	?	3.2µM*	16µM*
COc1ccc2c(c1)c(N1CCCC1=O)c(C(=O)Nc1ccc(Cl)cc1C)n2C	-2%	/	/	/	/
C=C(C)C(=O)/C=C/CCC/C=C/C(=O)OCC	/	/	/	/	4%
CC(=O)N1CCc2cc(Br)cc(S(=O)(=O)CCC(=O)Nc3ccc(C)cc3Cl)c21	1%	/	/	/	13%
CN(C)S(=O)(=O)N1CCc2ccc(NC(=O)C3CCCO3)cc2C1 (stereo not drawn)	-3%	2%	6%	-4%	/
CCCCOC(=O)n1c(=S)oc2cc(Cl)ccc21	17µM*	-6%	1%	0%	-11%
Cc1ccc(C(=O)NCC(=O)NC2CCC(C)CC2)s1 (stereo not drawn)	2%	2%	6%	0%	/
Cc1ccc(C(=O)Nc2cc3c(oc2=O)CCCC3=O)cc1	21µM*	?	?	?	27%
Cc1ccc2c(CN(C)Cc3ccccc3)cc(=O)oc2c1C	15µM*	?	10%	?	/
NC(=O)C1=NOC(CNc2ncc(C(F)(F)F)cc2Cl)C1 (stereo not drawn)	?	?	23µM*	21%	9%
Cc1ccc(-n2nc(C(=O)N3CCN(c4ccc(F)cc4)CC3)c(=O)n(C)c2=O)cc1	5%	/	/	/	/
Cc1ccc(N(Cc2ccccc2)C(=O)c2cccc(F)c2)cc1	13µM*	-7%	18%	-1%	/
C=C1C[C@@]23CC[C@H]4[C@@](C)(CCC[C@@]4(C)C(=O)OC4OC(CO)C(O)C(O)C4O)[C@@H]2CC[C@]1(OC1OC(CO)C(O)C(O)C1OC1OC(CO)C(O)C(O)C1O)C3 (stereo partly drawn)	/	-8%[46.1 µM]	/	-5%[46.1 µM]	/
SMILES	FLuc modulator	Rab9 promoter act	ELG1 genotoxic	NPC1 promoter act	SMN2 splice up
COc1ccc(-c2nc(C#N)c(N3CCc4ccccc4C3)o2)cc1OC	-14%	-8%	-1%	-6%	-18%
O=C(/C=C/c1ccccc1Cl)NNC(=O)c1ccncc1	21µM*	20%	1%	2%	/
Cc1ccc(S(=O)(=O)N[C@H](CN)C(=O)O)cc1	/	/	/	/	-2%[9.22 µM]
COc1ccc2c(c1)O[C@H](c1ccc3c(c1)OCO3)[C@@H](OC(=O)NS(=O)(=O)c1ccc(C)cc1)C2=O	/	/	/	/	12%
Cc1ccc(Nc2cc(C)nc(-c3ccccc3O)n2)cc1	24µM*	18%	?	14%	-14%
COc1ccc(NC(=O)Cn2c(=O)n(Cc3ccco3)c(=O)c3oc4ccccc4c32)cc1Cl	-11%	/	/	/	/
COc1ccccc1N1Cc2ccc(OC)c(OC)c2C1=O	-13%	2%	5%	0%	/
COc1ccccc1C(=O)Oc1ccc(C(C)(C)C)cc1	6µM*	4%	4%	-1%	-30%
Cc1ccc(NC(=O)c2cnc(SCC(=O)NCC3CCCO3)n(C)c2=O)cc1C (stereo not drawn)	4.8µM*	?	21µM*	?	/
COc1cc(OC)cc(-n2c(=O)c3ccccc3n(CC(=O)NCCc3ccc(OC)c(OC)c3)c2=O)c1	1%	/	/	/	4%
Cc1nc(SC(C)C(=O)NCC2CCCO2)c2cc(-c3ccccc3)sc2n1 (stereo not drawn)	12µM*	30%	-10%	-2%	/
C/C(=N\NC(=O)c1c[nH]c2ccccc12)c1ccccn1	11µM*	?	?	2.5µM*	24%
COC(=O)c1ccc(COC(=O)c2cc3ccccc3oc2=O)cc1	?	15%	6%	3%	/
CCc1cccc(C)c1NC(=O)c1cc(S(=O)(=O)NCc2ccccc2Cl)ccc1F	-3%	/	/	/	/
N#Cc1c(N2C(=O)Nc3ccccc3N2O)sc2c1CCCCCC2	?	1%	-3%	9%	18%
COc1cc(/C=N/NC2=NCCCCC2)ccc1O	-3%	0%	-4%	-3%	/
CCCC(=O)Nc1nc2ccc(NC(=O)c3ccc(Br)o3)cc2s1	-2%	9%	-7%	11%	?
CCc1cc(C(=O)Nc2ccc(OC)nc2)sc1C	21µM*	-34%	9%	13%	/
Cn1cc(-c2nc3ccccc3[nH]2)c2ccccc21	4.3µM*	?	6%	?	22µM*
Cc1ccc(C)c([C@@H]2NC(=O)c3ccccc3N2)c1	/	/	/	/	-10%[9.22 µM]
Cc1cc(C)n2c(Nc3ccccc3C)c(-c3cccs3)nc2n1	1%	/	/	/	3%
N#Cc1ccccc1NC(=S)NC(=O)c1cccs1	8.5µM*	8%	16%	-1%	/
COc1cn(CC(=O)Nc2cc(C)ccc2C)c(CN2CCCCC2)cc1=O	-4%	/	/	/	/
CC(=O)Nc1cccc(NC(=O)Nc2ccc(F)cc2F)c1	?	1%	4%	-1%	71%
CCOc1ccc(C(=O)Nc2nc3ccccc3[nH]2)cc1OCC	?	21%	-7%	9%	-39%
COC(=O)c1ccc2[nH]c(C(C)(C)O)c(C)c2c1	19µM*	?	?	?	/
C=CCSc1ncnc2c1oc1nc3c(cc12)COC(C)(C)C3	13µM*	?	?	?	/
Cc1cc(NC(=O)NC(=O)c2ccc(F)cc2F)n[nH]1	7.6µM*	0.56µM*	?	0.5µM*	11µM*
CCCCC[C@H](O)/C=C/C=C\C/C=C\C/C=C\CCCC(=O)O	/	/	/	/	-8%

High-throughput results: PubChem BioAssay, National Center for Advancing Translational Sciences (NCATS)
